# Test results as given in PubChem BioAssay AID463173 (ICCB-Longwood Screening Facility, Harvard Medical School, 2010).
# Among all 52,000 compounds or so, about 1,700 (3.3%) were called active. The entries come from a sample that favours actives as a whole. A number with no mark means an inactive call. Rule as the data show it: active = survival mostly below about 52% (no sharp cut-off); inactive = mostly above about 56%.
# Tested on: Wild type
# Experiment: growth inhibition of S. aureus wild type versus tarO mutant, primary screen, teichoic acid synthesis inhibitors, RN4220, OD600 (AID 463173)
# Conditions: S. aureus RN4220 wild type/DeltatarO growth, OD600, 18 h, active compounds read low, screened at 18.75 µg/mL (by protocol)
row,Structure (SMILES),survival
1,CCn1c(CN2CCCCC2)nc2cc(NC(=O)COc3ccccc3C(C)(C)C)ccc21,122%
2,COc1cccc(C2=CC(c3cc(Br)ccc3F)n3nnnc3N2)c1 (centres undefined),-4% (active)
3,Cc1ccc(-n2ncc3c(N(C)Cc4ccccc4)ncnc32)cc1,85%
4,COc1ccc(CNC(=O)CCCn2ccc3cc(S(=O)(=O)N4CCCC4)ccc32)cc1,75%
5,O=C(Nc1ccc(NC(=O)C2CC23CCC3)cc1)C1CC12CCC2 (centres undefined),118%
6,Cc1noc(C)c1S(=O)(=O)N1CCC(C(=O)N2CCN(c3ccccc3)CC2)CC1,128%
7,COc1ccc(OC)c(-c2cc(C(=O)Nc3ccc(C)c(C)c3)no2)c1,-9% (active)
8,COC(=O)c1cc2sc(C)cc2n1Cc1cccc(OC)c1,0% (active)
9,CCOc1ccccc1-c1nc(-c2ccc(-c3ccccc3)nc2OCC)no1,-1% (active)
10,CCc1cccc(C)c1NS(=O)(=O)c1ccc(-n2cccn2)cc1,128%
11,CCOC(=O)c1ccc(NC(=O)c2c(NCc3cc(OC)c(OC)cc3OC)sc3c2CCCC3)cc1,85%
12,Cc1cc(C)n(CCc2nc3c4ccccc4nc(N4CCN(c5cccc(C)c5C)CC4)n3n2)n1,74%
13,CC(=O)Nc1ccc(NC(=O)C(Cc2ccccc2)N2Cc3ccccc3C2=O)cc1 (centres undefined),72%
14,CCOCCn1ccc2c(OCC(=O)Nc3ccc(C(N)=O)cc3)cccc2c1=O,32%
15,Cc1ccc2ncc(C(=O)NCc3ccccc3Cl)c(=O)n2c1,93%
16,COc1ccc(C)cc1NS(=O)(=O)c1c(C(=O)N2CCC(C)CC2)c(C)n(C)c1C,85%
17,N#Cc1c(-n2ncnc2-c2cccc(Cl)c2)sc2c1CCCCC2,58%
18,Cc1ccc(Cl)cc1N1CCN(C(=O)c2cn(CC(C)C)c(=O)c3c2c2ccccc2n3C)CC1,87%
19,Cc1ccccc1CNS(=O)(=O)c1csc(C(N)=O)c1,128%
20,COc1ccc(CNC(=O)c2cc3sccc3n2CC(=O)c2ccccc2)cc1,110%
21,COc1ccccc1NC(=O)c1c(NC(=O)c2cccs2)sc2c1CCC(C(C)(C)C)C2 (centres undefined),118%
22,Cc1cc(C)cc(NC(=O)CN2C(=O)CSc3ccc(S(=O)(=O)N4CCCC4)cc32)c1,88%
23,Cc1nc2sc(C(=O)NCc3ccc(Cl)cc3)c(NC(=O)c3ccccc3)c2c(C)c1C,86%
24,Cc1ccc(C)c(CN2CCCN(Cc3ccc(F)cc3)S2(=O)=O)c1,-6% (active)
25,CCn1ccc2cc(S(=O)(=O)N3CCC(C(=O)NCc4ccc(F)cc4)CC3)ccc21,80%

row,Structure (SMILES),survival
1,CCOc1ccc(CN2CCN(C(=O)c3ccco3)CC2)cc1,103%
2,CCCNC(=O)CCCN1C(=O)CCn2nc(-c3cccn3C)cc21,71%
3,CCOC(=O)Cn1cnc2c(cnn2-c2ccc(C)c(C)c2)c1=O,72%
4,CS(=O)(=O)CC[C@@H](C(=O)NCCc1ccccc1)N1Cc2ccccc2C1=O,90%
5,COc1ccc(CCNC(=O)CSc2nc(-c3ccc(F)cc3)cc(C(F)(F)F)n2)cc1OC,97%
6,COc1ccc(-c2onc(C)c2C)cc1S(=O)(=O)NCCc1ccccc1,57%
7,CCc1cccc2c(-c3ccccc3)nc(SCC(=O)Nc3ccccc3)nc12,88%
8,CS(=O)(=O)N1CCC(N2CCN(Cc3ccc(F)cc3)C(=O)C2=O)CC1,81%
9,Cc1ccc(C2CCN(C(=O)Nc3ccc(Cl)c(Cl)c3)C2)cc1 (centres undefined),-3% (active)
10,CCC(Cn1nnc2ccccc2c1=O)NC(=O)Nc1ccccc1OC (centres undefined),93%
11,CCn1c(O)c(/C=C/c2nc3ccccc3n2CC)sc1=S,108%
12,CCN(CCCNC(=O)CSc1cc(=O)n(C)c2ccccc12)c1ccccc1,77%
13,O=C(CSc1nc2ccccc2nc1Cc1ccc(Cl)cc1)NCCc1ccccc1,69%
14,COc1ccccc1CCNC(=O)c1cc2c(=O)n3cccc(C)c3nc2n1C,85%
15,CC1CCN(S(=O)(=O)c2ccc3nc(NCc4ccccc4)ccc3c2)CC1,131%
16,CC(=O)N1CCc2c(sc3c2c(=O)n(CCc2ccccc2)c(=O)n3Cc2ccc(Cl)cc2)C1,65%
17,COc1cccc(CCNC(=O)c2cnc3sc(N4CCCCCC4)nn3c2=O)c1,80%
18,Cc1cc(-n2c(C)nc3ccccc3c2=O)ccc1NC(=O)C(F)(F)F,69%
19,CCN(CC)c1cc2c(cc1F)c(=O)c(S(=O)(=O)c1cccc(C)c1)cn2C,112%
20,Cc1ccc(-c2c(CN3CCN(c4cccc(C)c4)C(C)C3)csc2C)cc1 (centres undefined),90%
21,Cc1ccc2nc(CSc3nnc(NC(=O)COc4ccccc4F)s3)cc(=O)n2c1,81%
22,O=C(NCCc1ccccc1)c1ccc2nc(CCc3ccccc3)oc2c1,0% (active)
23,COc1ccc(-c2nn3c(=O)cc(CN4CCN(C(=O)/C=C/c5ccccc5)CC4)nc3s2)cc1,72%
24,Cc1ccc(Cn2c(CNS(=O)(=O)c3ccc(F)c(Cl)c3)nc3cccnc32)cc1,134%
25,CSc1ccc(CCNC(=O)c2csc3c2CCCCC3)cc1,69%

row,Structure (SMILES),survival
1,C=Cc1ccc(Cn2c(=O)n(-c3cccc(Cl)c3)c(=O)c3c4c(sc32)CN(C(C)=O)CC4)cc1,81%
2,COc1cccc(NC(=O)CSc2cc(C)c3ccccc3n2)c1,73%
3,Cc1cc(C)cc(-n2cnc3cc(C(=O)NCCc4ccccc4)ccc32)c1,73%
4,CCOc1ccc(C(=O)Nc2cc(-c3nc4ccccc4s3)ccc2OC)cc1,163%
5,Cc1ccc(CSc2nc3ccncc3n2Cc2nc(-c3ccccc3C)oc2C)cc1,0% (active)
6,Cc1ccc(Cn2c(=O)c3ccccc3n3c(-c4ccccc4)nnc23)cc1,91%
7,O=C(Nc1ccc(F)c(Cl)c1)C1CCN(S(=O)(=O)c2ccc3c(c2)CCCN3C(=O)C2CCC2)CC1,67%
8,CCOC(=O)c1c(C)oc2nc(C)nc(N3CCN(c4ccc(OC)cc4)CC3)c12,68%
9,CCOC(=O)c1ccccc1NC(=O)C(=O)Nc1ccc2nc3n(c(=O)c2c1)CCCCC3,123%
10,COc1ccccc1CNc1ccc(-c2nc(-c3ccccn3)no2)cc1[N+](=O)[O-],77%
11,CC(C)Oc1ccc(CNC(=O)c2ccc(NC(=O)N3CCSc4ncccc43)cc2)cc1,1% (active)
12,COc1cc(OC)c(NC(=O)CN(C)S(=O)(=O)c2ccc3c(c2)CCCC(=O)N3)cc1Cl,1% (active)
13,CCc1cccc2c(-c3ccccc3)nc(SCC(=O)Nc3ccc(OC)cc3)nc12,98%
14,Cc1ccc(C)c(NC(=O)N2CCN(C(=O)c3nsc4ccccc34)CC2)c1,69%
15,Cc1nn(C(=O)COc2ccc(Cl)cc2)c(C)c1Sc1ccccc1,88%
16,O=C(Nc1cc(-c2ccc(F)c(F)c2)no1)c1ccccc1F,92%
17,COc1ccc(CCNc2ncnc3c2cnn3-c2ccc(C)cc2)cc1,71%
18,COc1cccc(C(=O)Nc2ccccc2-c2nc3ccccc3s2)c1,42%
19,Fc1ccc(Nc2c(-c3ccccn3)nc3ccc(Cl)cn23)cc1,73%
20,Cc1cccc(Cn2cccc2CNS(=O)(=O)c2ccc(Br)cc2)c1,64%
21,Cc1cccc(-c2nnc(SCC(=O)N3CCCc4ccccc43)o2)c1,5% (active)
22,COc1ccc(-c2ccc(NS(=O)(=O)c3cccc(Cl)c3)cc2)nn1,82%
23,Cc1ccccc1NS(=O)(=O)c1ccc2[nH]cc(C(=O)N3CCCC3)c(=O)c2c1,99%
24,Cc1cccc(NC(=O)CSc2nc3ccccc3nc2N2CCC(C)CC2)c1,-9% (active)
25,Cc1ccccc1CNC(=O)c1cc2cc(S(=O)(=O)N3CCCCC3)ccc2n1C,66%

row,Structure (SMILES),survival
1,CCc1ccccc1NC(=O)c1cc(S(=O)(=O)NCCc2ccc(OC)c(OC)c2)ccc1F,0% (active)
2,Cc1cccc(N2CCN(C(=O)Cc3c(C(=O)O)c(C)cn3C)CC2)c1C,70%
3,Cc1ccc(C(C)C)c(OCC(=O)Nc2ccc3c(c2)nc(CCNC(=O)c2ccco2)n3C)c1,88%
4,CCOC(=O)c1cnc2c(ccc3ccccc32)c1Nc1ccccc1OC,69%
5,CC(C)=NNC(=O)c1nnn(-c2nonc2N)c1CN1CCOCC1,108%
6,CC(=O)C1=C(c2cccc([N+](=O)[O-])c2)N(C(C)=O)n2c(nnc2-c2ccc(C)cc2)S1,85%
7,Cc1ccc(-n2c(C)cc(CO)c2C)cc1,100%
8,O=C(O)/C(=C/C(=O)c1ccccc1)Nc1ccccc1,100%
9,COc1ccc(-c2nc3cc(C(C)C)ccc3o2)cc1NC(=O)c1ccc(C)c(Cl)c1,5% (active)
10,COC(=O)c1c(NC(=O)CCCOc2ccc(C)cc2)sc2c1C(C(=O)OC)CC2 (centres undefined),1% (active)
11,COc1ccc(OC)c(NC(=O)Cc2c(C(=O)O)n(C)c3ccc(C)cc23)c1,88%
12,COc1ccccc1C(=O)Nc1c(C(=O)NC(C)(C)C)oc2ccccc12,80%
13,CCOc1ccc(-c2cc(C(=O)NCCc3ccccc3)c3c(-c4ccc(C)cc4)[nH]nc3n2)cc1,128%
14,CC(C)(C)C1CCc2c(sc(NC(=O)CCC(=O)O)c2C(=O)Nc2ccccc2C(F)(F)F)C1 (centres undefined),1% (active)
15,CCOc1ccc(C(=O)CSc2nc3cc(C(=O)NC4CCCC4)ccc3c(=O)n2CC2CCCO2)cc1 (centres undefined),0% (active)
16,Cc1ccc(C)c(N2CCN(CCCNC(=O)c3ccc4nc(N5CCC(C)CC5)sc4c3)CC2)c1,1% (active)
17,COc1cc(NC(=O)CN(C)S(=O)(=O)c2ccc3c(c2)CCCC(=O)N3)cc(OC)c1OC,81%
18,Cc1ccsc1CN(C(=O)c1ccc(OCC(C)C)cc1)C1CCS(=O)(=O)C1 (centres undefined),85%
19,CCCOc1ccc(NC(=O)CC2C(=O)N(c3ccc(C)cc3)C(=O)N2C(C)C)cc1 (centres undefined),133%
20,O=C(CCn1cnc2onc(-c3ccc(F)cc3)c2c1=O)N1CCN(c2ccc(F)cc2)CC1,98%
21,O=C(Cn1c(-c2cccs2)cc2ccccc21)NCCCN1CCN(c2ccc(F)cc2)CC1,136%
22,COc1ccccc1CNC(=O)c1cnc2sc(N3CCOCC3)nn2c1=O,153%
23,Cc1ccc(NC(=O)c2c(C)oc3ccc(O)c(CN4CCCCC4)c23)cc1,86%
24,CCCn1cc(S(=O)(=O)c2ccc(CC)cc2)c(=O)c2cc(F)c(N(CC)CC)cc21,68%
